Usually CC50 stands for the concentration giving 50% cytotoxicity. A high value points to better tolerance by the cells. For orientation: IC50 means the midpoint of a concentration-inhibition curve.

SMILES strings stand for the structures. Values after ≈ are worked out from the molar mass of the structure shown. The whole screen tested about 1,100 compounds, of which about 170 (15%) were called active. The rule behind the calls is not given here. These entries were drawn from the full list. Non-standard residues stand in square brackets, D forms with d. Residues, ends and D or L forms follow the SMILES beside them. *: point of attachment. Sta = CC(C)C[C@H](N)[C@@H](O)CC(=O)O; Isovaleryl = CC(C)CC(=O)*

The assay is described as follows: Mycobacterium tuberculosis H37Rv growth inhibition, confirmatory dose response, cytotoxicity (AID 1332).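 For CC50: Vero cells exposed to compounds for 72 hours.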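 For IC50: bacteria incubated 7 days before adding Alamar blue readout reagent.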 As to conditions: M. tuberculosis H37Rv growth inhibition; CC50: measured here: Vero cell cytotoxicity; IC50: measured here: IC50 H37Rv replicates.
Turning to `CCc1nc(N)nc(N)c1-c1ccc(Cl)cc1`, the CC50 was determined as 1.26 µg/mL (≈ 5.06 µM), the IC50 came out at 7.67 µg/mL (≈ 30.8 µM) and the compound was called active.
In the same order, the values of `C[C@H]1CCC2(NC1)O[C@H]1C[C@H]3[C@@H]4CC[C@H]5C[C@@H](O[C@@H]6O[C@H](CO)[C@H](O[C@@H]7O[C@H](CO)[C@@H](O)[C@H](O[C@@H]8OC[C@@H](O)[C@H](O)[C@H]8O)[C@H]7O[C@@H]7O[C@H](CO)[C@@H](O)[C@H](O)[C@H]7O)[C@H](O)[C@H]6O)CC[C@]5(C)[C@H]4CC[C@]3(C)[C@H]1[C@@H]2C` (some centres not stated) are 3.98 µg/mL (≈ 3.85 µM), greater than 20 µg/mL and “inactive”.
On to `Cc1c(-c2ccccc2)oc2c(C(=O)OCCN3CCCCC3)cccc2c1=O`, for which the half-maximal inhibitory concentration (IC50) was greater than 20 µg/mL and the outcome was inactive.
Turning to `O=C(CCCN1CCN(c2ccccn2)CC1)c1ccc(F)cc1`, the IC50 was greater than 20 µg/mL and the outcome was inactive.
As for `CC(=O)NS(=O)(=O)c1ccc(N)cc1`, the IC50 was greater than 20 µg/mL and the compound was classed as inactive.
In the same order, the values of `Nc1ccc(S(=O)(=O)Nc2ccc(Cl)nn2)cc1` are 4.37 µg/mL (≈ 15.3 µM) and “active”.
For `Nc1ccc(S(=O)(=O)NC(=O)c2ccccc2)cc1`, in that order: greater than 20 µg/mL and “inactive”.
In the case of `C[N+]1(C)CCC(=C(c2ccccc2)c2ccccc2)CC1`, the IC50 is greater than 20 µg/mL and the result was inactive.
For `CCc1cc(C(N)=S)ccn1`, in that order: 1.95 µg/mL (≈ 11.7 µM) and “active”.
In the same order, the values of `Cc1c(C)c2c(c(C)c1O)CCC(C)(C(=O)O)O2` (configuration not stated) are greater than 20 µg/mL and “inactive”.
Regarding `CC(=O)Nc1ccc(O)cc1`, the IC50 was greater than 20 µg/mL and the call was inactive.
For `CCN[C@H]1C[C@H](C)S(=O)(=O)c2sc(S(N)(=O)=O)cc21`, in that order: greater than 20 µg/mL and “inactive”.
In the same order, the values of `O=C(CCNNC(=O)c1ccncc1)NCc1ccccc1` are 0.393 µg/mL (≈ 1.32 µM) and “active”.
On to `CN(C)CCC=C1c2ccccc2CCc2ccccc21`, for which the CC50 is greater than 6 µg/mL, the IC50 was 16.2 µg/mL (≈ 58.3 µM) and the compound was classed as active.
Turning to `COc1ccc(CC(C)(N)C(=O)O)cc1OC` (configuration not stated), the CC50 is greater than 6 µg/mL, the IC50 is greater than 20 µg/mL and the compound was classed as inactive.
Take `C[C@H]1[C@H](C)CC[C@]2(C(=O)O)CC[C@]3(C)C(=CC[C@@H]4[C@@]5(C)CC[C@H](O)C(C)(C)[C@@H]5CC[C@]43C)[C@H]12`: the half-inhibitory concentration (IC50) is greater than 20 µg/mL and the compound was called inactive.
In the same order, the values of `CN(C)CCC(c1ccc(Cl)cc1)c1ccccn1` (configuration not stated) are greater than 20 µg/mL and “inactive”.
Consider `CC(C)(C)NC[C@@H](O)COc1cccc2c1CCCC2=O`, for which the IC50 was greater than 20 µg/mL and the call was inactive.
For `Cc1c(N(C)CS(=O)(=O)O)c(=O)n(-c2ccccc2)n1C`, in that order: greater than 20 µg/mL and “inactive”.
As for `CN1CC[C@@]2(C)c3cc(O)ccc3N(C)[C@H]12`, the IC50 is greater than 20 µg/mL and the compound was called inactive.
On to `C[C@@H]1C[C@H]2[C@@H]3C[C@H](F)C4=CC(=O)C=C[C@]4(C)[C@@]3(Cl)[C@@H](O)C[C@]2(C)[C@H]1C(=O)COC(=O)C(C)(C)C`, for which the cytotoxic concentration (CC50) is greater than 6 µg/mL, the IC50 was greater than 20 µg/mL and the outcome was inactive.
For the compound `OCCOCCN1CCN(C(c2ccccc2)c2ccc(Cl)cc2)CC1` (configuration not stated), the IC50 is greater than 20 µg/mL and the outcome was inactive.
For `CNCC(O)c1ccc(O)c(OC)c1` (configuration not stated), the half-maximal inhibitory concentration (IC50) was greater than 20 µg/mL and the compound was classed as inactive.
Regarding `C=C1CC[C@H](O)C/C1=C/C=C1\CCC[C@]2(C)[C@@H]([C@H](C)CCCC(C)C)CC[C@@H]12`, the half-maximal inhibitory concentration (IC50) is greater than 20 µg/mL and the compound was called inactive.
In the same order, the values of `C[C@@H]1CCC[C@H](C)N1` are greater than 20 µg/mL and “inactive”.
Regarding `CN1CCCN(C(c2ccccc2)c2ccc(Cl)cc2)CC1` (configuration not stated), the CC50 is greater than 6 µg/mL, the half-maximal inhibitory concentration (IC50) is 19.3 µg/mL (≈ 61.3 µM) and the outcome was active.
Turning to `CN1CC[C@]23c4ccccc4N[C@H]1[C@]21CCN(C)[C@H]3Nc2ccccc21`, the IC50 was greater than 20 µg/mL and the compound was called inactive.
In the same order, the values of `O=C(O)COCCN1CCN(C(c2ccccc2)c2ccc(Cl)cc2)CC1` (configuration not stated) are greater than 20 µg/mL and “inactive”.
`CN1CCN(C(c2ccccc2)c2ccccc2)CC1`: the IC50 is greater than 20 µg/mL and the compound was classed as inactive.
For `Cc1cc(CC(=O)O)n(C)c1C(=O)c1ccc(Cl)cc1`, the concentration for half-maximal inhibition (IC50) is greater than 20 µg/mL and the result was inactive.
`Cc1cc(C(=O)NNCc2ccccc2)no1`: the IC50 is greater than 20 µg/mL and the outcome was inactive.
Regarding `CN(C)CC/C=C1\c2ccccc2CSc2ccccc21`, the CC50 was greater than 6 µg/mL, the IC50 was greater than 20 µg/mL and the result was inactive.
`CC(C)(C)NC(=O)[C@@H]1C[C@@H]2CCCC[C@@H]2CN1C[C@@H](O)[C@H](Cc1ccccc1)NC(=O)[C@H](CC(N)=O)NC(=O)c1ccc2ccccc2n1`: the half-maximal inhibitory concentration (IC50) came out at 17.3 µg/mL (≈ 25.7 µM) and the result was active.
In the same order, the values of `C[C@@H]1CC[C@H]2[C@@H](C)C(=O)O[C@@H]3OC4(C)CC[C@@H]1[C@]32OO4` are greater than 20 µg/mL and “inactive”.
Consider `Cc1cc(-c2ccccc2)nnc1NCCN1CCOCC1`, for which the concentration for half-maximal inhibition (IC50) is greater than 20 µg/mL and the result was inactive.
In the same order, the values of `CC(C)CC(=O)N[C@H](C(=O)N[C@H](C(=O)N[C@@H](CC(C)C)[C@@H](O)CC(=O)N[C@@H](C)C(=O)N[C@@H](CC(C)C)[C@@H](O)CC(=O)O)C(C)C)C(C)C` (Isovaleryl-VV[Sta]A[Sta]-OH) are greater than 20 µg/mL and “inactive”.
On to `CC(O)(P(=O)(O)O)P(=O)(O)O`, for which the IC50 is greater than 20 µg/mL and the outcome was inactive.
`CNC(C)CCC=C(C)C` (configuration not stated): the IC50 was greater than 20 µg/mL and the call was inactive.
On to `OCCN1CCN(CC/C=C2/c3ccccc3Sc3ccc(Cl)cc32)CC1`, for which the cytotoxic concentration (CC50) is greater than 6 µg/mL, the 50% inhibitory concentration (IC50) was determined as 9.26 µg/mL (≈ 23.1 µM) and the compound was called active.
Consider `CN(C)CC/C=C1\c2ccccc2COc2ccccc21`, for which the IC50 is greater than 20 µg/mL and the outcome was inactive.
On to `CO[C@@]1(NC(=O)[C@H](C(=O)O)c2ccc(O)cc2)C(=O)N2C(C(=O)O)=C(CSc3nnnn3C)CO[C@@H]21`, for which the IC50 was greater than 20 µg/mL and the outcome was inactive.
For `C[N+]1(C)C2CC[C@H]1CC(OC(=O)C(CO)c1ccccc1)C2` (some centres not stated), in that order: greater than 20 µg/mL and “inactive”.
For `Nc1ccc(S(=O)(=O)Nc2ncccn2)cc1`, in that order: 13.4 µg/mL (≈ 53.4 µM) and “active”.
On to `CC(=O)c1ccc2c(c1)N(CCCN1CCC(CCO)CC1)c1ccccc1S2`, for which the concentration for half-maximal inhibition (IC50) was greater than 20 µg/mL and the result was inactive.
`Cc1cc(C)nc(NS(=O)(=O)c2ccc(N)cc2)n1`: the IC50 was greater than 20 µg/mL and the call was inactive.
In the same order, the values of `Nc1ccc(S(=O)(=O)Nc2ccccn2)cc1` are greater than 20 µg/mL and “inactive”.
In the same order, the values of `Cc1noc(NS(=O)(=O)c2ccc(N)cc2)c1C` are 8.76 µg/mL (≈ 32.8 µM) and “active”.
As to `CC(CN(C)C)CN1c2ccccc2Sc2ccccc21` (configuration not stated), the CC50 is greater than 6 µg/mL, the IC50 is greater than 20 µg/mL and the outcome was inactive.
In the same order, the values of `CCCCOc1ccc(CC(=O)NO)cc1` are greater than 6 µg/mL, greater than 20 µg/mL and “inactive”.
For `CCCCc1ccc(C(=O)O)nc1`, in that order: greater than 6 µg/mL, 3.88 µg/mL (≈ 21.7 µM) and “active”.
On to `CN[C@@H]1[C@H](O)[C@H](NC)[C@H]2O[C@@]3(O)C(=O)C[C@@H](C)O[C@H]3O[C@@H]2[C@H]1O`, for which the half-inhibitory concentration (IC50) was determined as 7.14 µg/mL (≈ 21.5 µM) and the compound was classed as active.
`CCCCc1ccc2nc(NC(=O)OC)[nH]c2c1`: the CC50 was 0.043 µg/mL (≈ 0.174 µM), the IC50 is greater than 20 µg/mL and the result was inactive.
Take `C/C(=C(/CCO)SSCC1CCCO1)N(C=O)Cc1cnc(C)nc1N` (configuration not stated): the IC50 was greater than 20 µg/mL and the compound was called inactive.
In the same order, the values of `C=Cc1c(C)c2cc3nc(cc4[nH]c(cc5nc(cc1[nH]2)C(C)=C5CCC(=O)O)c(CCC(=O)O)c4C)[C@@]1(C)C3=CC=C(C(=O)OC)C1C(=O)OC` (some centres not stated) are greater than 20 µg/mL and “active”.
In the case of `Nc1nc2c(c(=O)[nH]1)N(C=O)C(CNc1ccc(C(=O)N[C@@H](CCC(=O)O)C(=O)O)cc1)CN2` (some centres not stated), the 50% inhibitory concentration (IC50) is greater than 20 µg/mL and the compound was called inactive.
For `O=C(CCCN1CCC(O)(c2ccc(Br)cc2)CC1)c1ccc(F)cc1`, in that order: greater than 20 µg/mL and “inactive”.
For `O=C(CCCN1CCC(O)(c2ccc(Cl)cc2)CC1)c1ccc(F)cc1`, in that order: greater than 20 µg/mL and “inactive”.
For `CN(C)C(=O)C(CCN1CCC(O)(c2ccc(Cl)cc2)CC1)(c1ccccc1)c1ccccc1`, in that order: 10.9 µg/mL (≈ 22.9 µM) and “active”.
`CC(C)NNC(=O)c1ccncc1`: the concentration for half-maximal inhibition (IC50) was greater than 20 µg/mL and the result was inactive.
Take `Cc1ccnc(NS(=O)(=O)c2ccc(N)cc2)n1`: the IC50 is greater than 20 µg/mL and the compound was called inactive.

The record behind these values is PubChem BioAssay AID1332 (Southern Research Institute, 2008).
